Source: PubChem (Sanford-Burnham Center for Chemical Genomics)
Sampled rows, rich in hits. Any-hit rate of the full collection: about 4%.
Peg3 prom inh: reduces Peg3 promoter-driven luciferase expression in HeLa; inhibition, % at 20 µM; AID 588405; HeLa PEG-Prom luciferase reporter, luminescence, overnight; 360,000 compounds, 1.7% hits;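 active means inhibition of at least 50% at 20 µM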
HIF-2a inh: inhibitors of HIF-2a; 786-0 RCC cells HIF-2a reporter, luciferase luminescence, overnight; inhibition, % at 18.8 µM; 360,000 compounds, 0.72% hits;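 active means inhibition of the luminescence signal of 40% or more relative to plate controls, in a single-dose primary screen at 18.75 µM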
TWEAK Fn14 block: inhibitors of TWEAK-Fn14 interaction signaling. inhibition, % at 10 µM. 360,000 compounds, 2% hits. TWEAK-stimulated Fn14 reporter cells, luciferase luminescence, 8 h. AID 1159606; in the data active means inhibition above about 50%
CF NFkB block: cystic fibrosis NF-kB activation inhibition. KKLEB NF-kB-GFP reporter, PAF-induced, GFP fluorescence overnight. inhibition, % at 5 µM. 360,000 compounds, 0.86% hits. AID 588850;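 active means at least 50% inhibition at 5 µM, scaled per plate between neutral and stimulator controls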;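 further: PAF is a Pseudomonas aeruginosa culture filtrate used as stimulus; plate controls were PAF-stimulated DMSO wells for no effect and unstimulated DMSO wells for full effect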
KKLEB cytotox: counter-screen for CF NF-kB inhibitors: cytotoxicity; KKLEB CF airway cells viability, ATPlite luminescence, overnight; stronger effect = lower value; cells stimulated with P. aeruginosa culture filtrate; activity change (cytotoxicity), % at 5 µM; 360,000 compounds, 0.36% hits; AID 602141;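 active means corrected activity change at or below -50% at 5 µM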
TROY signal inh: blocks TROY-dependent signaling in reporter cells; Q293 LMP1-TROYcd NF-kB luciferase reporter, 4 h; inhibition, % at 10 µM; 360,000 compounds, 0.98% hits; AID 1347056;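 active means compounds whose plate-normalised and pattern-corrected inhibition of the luciferase reporter signal at the single screening dose is 50% or more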
CF NFkB conf: confirmation of cystic fibrosis induced NF-kB inhibitors. shares compounds with CF NFkB block. AID 602472. 1,300 compounds, 64% hits. KKLEB CF airway cells, PAF-induced NF-kB-GFP fluorescence, overnight. inhibition, % at 5 µM; in the data active means inhibition above about 40%;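 further: stimulus PAF is a Pseudomonas aeruginosa filtrate and not platelet activating factor; plate controls were DMSO wells with stimulus for no effect and unstimulated DMSO wells for full effect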
Mdm2 MdmX conf: Mdm2/MdmX (human) interaction inhibition, confirmed. shares compounds with HIF-2a inh. SaOS-2 split-luciferase Mdm2/MdmX complementation, luminescence. inhibition, % at 8 µM. 740 compounds, 99% hits;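 active means mean inhibition of the luminescence signal across two replicates at or above 26 percent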
HIF-2a inh conf: confirmation of HIF-2a inhibitors. 1,800 compounds, 56% hits. 786-0 RCC cells, HIF-2a luciferase reporter luminescence, overnight. inhibition, % at 18.8 µM. shares compounds with HIF-2a inh. AID 651580;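 active means mean inhibition across four replicates of at least 40 percent at the single tested concentration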
HIF-1a counter: inhibits HIF-1a reporter, a counter-screen for HIF-2a inhibitors. shares compounds with HIF-2a inh. MiaPaCa-2 HIF-1a luciferase reporter, desferoxamine, overnight. inhibition, % at 18.8 µM. 1,800 compounds, 72% hits. AID 651589;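 active means mean inhibition of the reporter signal across four replicates at the single tested dose of 50% or more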
* marks the source's active call; other numbers are inactive results; nt = no result given.

SMILES	Peg3 prom inh	HIF-2a inh	TWEAK Fn14 block	CF NFkB block	KKLEB cytotox	TROY signal inh	CF NFkB conf	HIF-2a inh conf	HIF-1a counter	others
CCc1ccccc1NC(=O)CN(C)C(=O)Cn1ncc(Cl)c(Cl)c1=O	107.1*	97.8*	93.3*	51.6*	-1.9	10.8	55.5*	36.8	105.5*
O=C(c1ccc(COc2ccc(Cl)cc2Cl)o1)N1CCCC1	-139.7	-199.2	-48.4	-9.1	-15.4	-27.2	nt	nt	nt
Cc1ccc2cc(CN(CCc3ccccc3)C(=S)NCCCN(C)C)c(=O)[nH]c2c1	23.0	10.3	-6.3	5.9	7.6	24.8	nt	nt	nt
O=[N+]([O-])c1ccccc1S(=O)(=O)Nc1cccnc1	12.5	13.3	-0.2	-3.9	-2.7	14.6	nt	nt	nt
COc1cccc(/C=C2/Oc3ccccc3N(CC(=O)NCC3CCCO3)C2=O)c1 (stereo not given)	-21.3	-27.8	2.2	19.4	-4.2	1.5	nt	nt	nt
Cc1cc(Sc2nnc(N)s2)c2ccccc2n1	7.2	40.9*	89.7*	89.1*	-27.3	36.9	-7.2	31.6	0.9
Cn1nnnc1Sc1ncnc2scc(-c3ccccc3Cl)c12	105.6*	65.4*	51.5*	56.2*	-23.5	37.7	23.9	31.8	90.7*
Cc1cc(C(=O)CSc2nnc(-c3ccccc3)o2)c(C)n1CC1COc2ccccc2O1 (stereo not given)	5.7	7.1	26.3	1.7	-10.2	3.5	nt	nt	nt
O=C(Cn1ncc(Cl)c(Cl)c1=O)Nc1ccc2c(c1)OCO2	96.5*	95.1*	74.7*	64.5*	-35.8	1.9	4.1	-1.9	104.5*	Mdm2 MdmX conf=103.0*
CSc1ccc(/C=C(/NC(=O)c2ccco2)C(=O)N2CCCCC2)cc1	16.1	8.6	2.7	-10.5	4.9	7.1	nt	nt	nt
Cn1nnnc1Sc1ncnc2scc(-c3cccc(S(C)(=O)=O)c3)c12	100.1*	63.4*	60.9*	52.1*	-14.0	26.7	17.5	31.9	65.7*
Cc1ccccc1-n1nnnc1SCC(=O)c1c(N)n(C2CC2)c(=O)[nH]c1=O	14.3	19.3	-2.1	-17.6	1.6	22.6	nt	nt	nt
O=C(/C=C/c1ccccc1)c1ccc2c(c1)OCO2	-183.3	-304.1	-10.6	10.6	-16.8	-20.7	nt	nt	nt
O=C(c1nnsc1S(=O)c1ccc(Cl)cc1)N1CCOCC1 (stereo not given)	101.3*	28.3	86.3*	83.5*	-5.7	50.9*	105.2*	nt	nt	Mdm2 MdmX conf=102.2*
CC(=O)N(C)c1ccc(N=C2C(=O)Nc3ccccc32)cc1	20.1	15.8	13.9	-4.6	2.1	38.8	nt	nt	nt
CN(c1ccccc1)c1ccc(/C=C/[N+](=O)[O-])cc1	103.2*	91.9*	102.8*	65.4*	-9.0	89.2*	-22.5	84.7*	105.0*
CCOC(=O)N1C(=O)[C@@](c2ccc(Cl)cc2)(C(C)C)N1C(=O)OCC	99.6*	67.6*	76.3*	69.8*	-16.1	35.5	34.9	57.8*	85.1*
O=C(Cn1ncc(Cl)c(Cl)c1=O)c1ccc2c(c1)OCCO2	90.2*	81.2*	100.8*	79.0*	-37.5	23.2	-1.6	39.5	103.2*	Mdm2 MdmX conf=103.0*
COc1ccc(CNC(=O)CN(Cc2ccco2)C(=O)CCC(=O)Nc2ccccn2)cc1	14.1	2.3	2.1	15.5	3.1	-10.1	nt	nt	nt
CCOC(=O)COc1ccc2ccccc2c1/C=C/[N+](=O)[O-]	107.0*	90.2*	31.9	62.3*	-23.4	20.5	106.7*	85.8*	104.4*
COc1ccc(-c2csc3ncnc(Sc4nnnn4C)c23)cc1	69.0*	61.7*	56.0*	58.5*	-22.7	28.6	54.2*	62.4*	103.9*
